Experimental data reported in PubChem BioAssay AID504850 (National Center for Advancing Translational Sciences (NCATS), 2011).
Out of some 2,300 compounds screened, about 1,200 (52%) were called active. Inconclusive results (about 34%) are left out. Calls come from the whole dose curve; as a rule, active = well fitted inhibition curve with a large enough effect; inconclusive = small, poorly fitted or top-dose-only effect, or effect the other way; inactive = no such curve, though single readings can be large or run the other way. So high a share suggests a set chosen from earlier hits. The list shows a part of the results.

assay: Confirmation screen for delayed death inhibitors of the malarial parasite plastid, 48 hour incubation; note: nearly all actives have a fitted effect of over 65% in size; settings: P. falciparum-infected erythrocytes, luciferase growth; series mostly up to 28.7 µM
Method in brief: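 Erythrocytes infected with luciferase-expressing P. falciparum (2% hematocrit, 0.1% parasitemia) incubated with compounds 48 hours at 37 C, 5% CO2, in RPMI/Albumax. Growth inhibition scored as reduced luminescence after detection reagent.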
Potency is the fitted concentration of half-maximal effect.

SMILES | Potency
COc1ccc(-c2cc(-c3ccccc3)nc(SCC(=O)Nc3nccs3)c2C#N)cc1 | 2.24 µM (active)
Cc1ccc(S(=O)(=O)Nc2cccc3cccnc23)c([N+](=O)[O-])c1 | 5.01 µM (active)
C=CCNC(=O)c1oc2ccc(S(=O)(=O)N3CCCCC3)cc2c1C | 14.1 µM (active)
COCCN(C(=O)CCCC(=O)Nc1ccccn1)C(C(=O)NC1CCCCC1)c1ccc(C)cc1 (stereo not given) | 11.2 µM (active)
CCCc1ccc(C(=O)NC(=O)c2ccccc2O)cc1 | 0.501 µM (active)
O=c1[nH]c(C2CCN(S(=O)(=O)c3cccc([N+](=O)[O-])c3)CC2)nc2c1nnn2Cc1ccccc1 | 10 µM (active)
Cn1cnc([N+](=O)[O-])c1Sc1ccc(Br)cc1 | inactive
CC(C)NC(=S)N/N=C/c1sc(N2CCCCC2)nc1-c1cccs1 | 6.31 µM (active)
Cc1cccc(N/N=C(\C(N)=O)C2=NC(C)(C)Cc3ccccc32)c1 | 4.47 µM (active)
COc1cc2cc(CN(Cc3cccs3)C(=S)Nc3ccc(C)cc3)c(=O)[nH]c2cc1OC | 10 µM (active)
Nc1nonc1-n1nnc(C(=O)N/N=C/c2cccc(Cl)c2)c1-c1ccc2c(c1)OCO2 | 0.126 µM (active)
O=C(c1ccc(Br)cc1)C(CN1CCOCC1)c1ccccc1 (stereo not given) | 7.08 µM (active)
COc1ccc([N+](=O)[O-])c(S(=O)(=O)c2ccc(Cl)cc2)n1 | inactive
O=S1(=O)C=C(Sc2nnc(-c3ccccc3)o2)c2ccccc21 | 12.6 µM (active)
Cc1csc(NC(=O)Cc2coc3cc(C)c(C(C)C)cc23)n1 | 14.1 µM (active)
CC(=O)Nc1sc2c(c1-c1nc3ccccc3s1)CCN(C(C)C)C2 | 4.47 µM (active)
CCCSc1nc2c(cnn2-c2ccccc2)c(=O)[nH]1 | inactive
CCCN1CCN(C(=O)C2CCN(S(=O)(=O)c3ccc4c(c3)NC(=O)C(C)S4)CC2)CC1 (stereo not given) | 12.6 µM (active)
CC(C)(C)c1nc(SCC(=O)Nc2nc3c(s2)CCCC3)c2ccccc2n1 | 4.47 µM (active)
COCCNC(=O)/C(C#N)=C/C=C/c1ccccc1[N+](=O)[O-] | 11.2 µM (active)
O=C(Nc1cccc(Br)c1)c1ccc2snnc2c1 | inactive
Cc1ccccc1OCC(=O)NCCC1=CCCCC1 | inactive
CCC(=O)N1CCc2cc(S(=O)(=O)N3CCN(c4cc(Cl)ccc4C)CC3)ccc21 | inactive
CCOC(=O)c1c(NC(=S)N2CCCCC2)sc2c1CCN(C(=O)OCC)C2 | 5.62 µM (active)
CCCC(=O)N1CCN(c2ccc(NC(=O)c3ccc([N+](=O)[O-])o3)cc2)CC1 | 7.08 µM (active)
Cc1cccc(Nc2nc3c(S(=O)(=O)c4ccccc4)nnn3c3ccccc23)c1C | 4.47 µM (active)
CCOc1ccccc1NC(=O)/C(C#N)=C/c1cccnc1 | 14.1 µM (active)
Cc1cccc(C(=O)Nc2ccccc2SCC2CSc3nc4ccccc4c(=O)n32)c1 (stereo not given) | 11.2 µM (active)

SMILES | Potency
COc1cc2cc[n+](Cc3ccc([N+](=O)[O-])cc3)cc2cc1OC | 5.01 µM (active)
CCN(CC)CCC[C@H](C)Nc1c2ccc(Cl)cc2nc2ccc(OC)cc12 | 0.178 µM (active)
C=CCn1c(SCc2cc(=O)n3cc(C)ccc3n2)nnc1-c1ccc(F)cc1 | 14.1 µM (active)
COc1ccccc1-n1c(=S)[nH]c2c(sc(=S)n2-c2ccc(C)cc2C)c1=O | 3.16 µM (active)
COc1ccc(C(=O)NC2CC2)cc1OC1CCN(C/C=C/c2ccccc2)CC1 | 8.91 µM (active)
CSc1ccccc1OCc1cc(C(=O)N2C[C@H]3CC[C@H]2C3)no1 | inactive
COc1cccc(/C=C2\SC(=S)N(CCC(=O)N3CCCCC3CCO)C2=O)c1 (stereo not given) | 10 µM (active)
O=C(CN(c1ccc2c(c1)OCCO2)S(=O)(=O)c1ccccc1)NCc1ccc(Cl)cc1 | 7.94 µM (active)
COc1ccc(C(C)=O)cc1CSc1nc2ccccc2c(=O)n1-c1ccccc1C | 7.08 µM (active)
COc1ccc(NC(=O)c2cc([N+](=O)[O-])ccc2N2CCN(C)CC2)cc1 | inactive
Cc1ccc(CN(Cc2ccccn2)C(=O)Nc2ccc(C)c(C)c2)cc1 | 14.1 µM (active)
O=c1cc(CSc2ccc(Cl)cc2)nc(-c2ccccn2)[nH]1 | 5.01 µM (active)
COc1ccc(CN(CCC(c2ccccc2)c2ccco2)C(=O)c2ccco2)cc1 (stereo not given) | 10 µM (active)
Cn1nccc1C(=O)N1CCc2c([nH]c3ccccc23)C1c1ccc(F)cc1 (stereo not given) | 7.94 µM (active)
COc1ccccc1N(Cc1ccccc1)S(=O)(=O)c1cccc(C(=O)Nc2ccccn2)c1 | 8.91 µM (active)
Cc1ccc(C(=O)C(C(=O)/C=C/c2ccccc2)=C2SCCCS2)cc1 | 14.1 µM (active)
COc1cc(C(=O)/C=C/c2cccnc2)ccc1O | 12.6 µM (active)
CCOc1ccc(-c2cc(C(=O)O)c3ccccc3n2)c(OCC)c1 | inactive
Nc1nc(CCl)nc(N(c2ccccc2)c2ccccc2)n1 | 8.91 µM (active)
COC(=O)c1ccccc1SC1CC(=O)N(c2ccccc2)C1=O (stereo not given) | inactive
COc1cccc(C(=O)N/N=C(\C)CC(=O)Nc2ccc(N(C)C)cc2)c1 | inactive
CCCCCn1c(=O)c2ccccc2n2c(CCl)nnc12 | 10 µM (active)
C/C=C(\C)C(=O)NCCN1C2=NC[C@H](Cc3ccccc3)N2C[C@H]1Cc1ccc(O)cc1 | 11.2 µM (active)
O=C1c2cccc3cc([N+](=O)[O-])cc(c23)C(=O)N1CCN1CCCC1 | 10 µM (active)
COc1ccccc1Nc1nnc(SCc2cc(=O)n3ccsc3n2)s1 | 12.6 µM (active)
COc1cccc(C(=O)NNc2c3ccccc3nc3ccccc23)c1 | 10 µM (active)
CC(C)NC(=O)c1onc(CSc2cccc(F)c2)c1C(=O)O | inactive
